Results published in article PMC5540273 (PLoS ONE, 2017).

Legend:
Settings in all cases: concentration: 1 μM, replicates: in singlicate; n = 1
[1] = system: INSR
[2] = system: IRAK1
[3] = system: IRAK3
[4] = system: IRAK4
[5] = system: ITK
[6] = system: JAK1(JH1domain-catalytic)
[7] = system: JAK1(JH2domain-pseudokinase)
[8] = system: JAK2(JH1domain-catalytic)
[9] = system: JAK3(JH1domain-catalytic)
[10] = system: T1, JNK1
T1 construct: gene MAPK8

[11] = system: T2, JNK2
T2 construct: gene MAPK9

[12] = system: T3, JNK3
T3 construct: gene MAPK10

[13] = system: KIT-autoinhibited
[14] = system: KIT
[15] = system: LATS1
[16] = system: LATS2
[17] = system: LCK
[18] = system: LIMK1
[19] = system: LIMK2
[20] = system: T4, LKB1
T4 construct: gene STK11
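Further: KINOMEscan kinase panel screen.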

| Structure (SMILES) | %Inh [1] [%] | %Inh [2] [%] | %Inh [3] [%] | %Inh [4] [%] | %Inh [5] [%] | %Inh [6] [%] | %Inh [7] [%] | %Inh [8] [%] | %Inh [9] [%] | %Inh [10] [%] | %Inh [11] [%] | %Inh [12] [%] | %Inh [13] [%] | %Inh [14] [%] | %Inh [15] [%] | %Inh [16] [%] | %Inh [17] [%] | %Inh [18] [%] | %Inh [19] [%] | %Inh [20] [%] |
| --- | --- | --- | --- | --- | --- | --- | --- | --- | --- | --- | --- | --- | --- | --- | --- | --- | --- | --- | --- | --- |
| COc1cc(Nc2nccc(N3CCC(NC(=O)C(C)c4ccc(Cl)cc4)C3)n2)cc(OC)c1OC (stereo not drawn) [GSK1379757] | 0 | 41 | 68 | 10 | 11 | 20 | 0 | 86 | 0 | 3 | 6 | 0 | 0 | 2 | 0 | 1 | 8 | 1 | 22 | 7 |
| COc1cc(Nc2ccnc3ccc(C(F)(F)F)cc23)cc(OC)c1OC [GW577382] | 10 | 22 | 6 | 2 | 9 | 8 | 0 | 9 | 100 | 39 | 48 | 29 | 0 | 19 | 0 | 0 | 68 | 18 | 0 | 0 |
| Cc1cc(Nc2nc(-c3cccc(C)n3)nc3ccccc23)ccn1 [GW872411] | 0 | 0 | 0 | 0 | 0 | 4 | 81 | 0 | 0 | 0 | 14 | 0 | 2 | 0 | 0 | 0 | 0 | 0 | 0 | 0 |
| O=C(Nc1n[nH]c2nc(-c3ccccc3)c(Br)cc12)C1CC1 [SB-708998] | 7 | 0 | 0 | 6 | 1 | 0 | 0 | 18 | 0 | 29 | 0 | 0 | 9 | 31 | 0 | 0 | 23 | 19 | 12 | 0 |
| Nc1ncnc2c1ncn2-c1ccc(Cl)cc1 [AH2635] | 0 | 17 | 0 | 0 | 0 | 2 | 0 | 4 | 0 | 0 | 0 | 0 | 0 | 65 | 0 | 24 | 24 | 0 | 6 | 10 |
| COc1cccc(-n2cnc3c(N)ncnc32)c1 [SKF-97416] | 0 | 38 | 42 | 0 | 0 | 0 | 58 | 44 | 19 | 0 | 27 | 8 | 23 | 12 | 8 | 1 | 10 | 0 | 7 | 60 |
| Nc1nc(-c2ccccc2F)c(-c2ccnc3ccccc23)s1 [GW560459] | 94.4 | 30 | 17 | 15 | 3 | 18 | 0 | 9 | 0 | 56 | 87 | 87 | 0 | 9 | 0 | 0 | 11 | 1 | 0 | 0 |
| O=C1NC(=O)C(c2ccccc2)=C1Nc1cccc(O)c1 [SB-390534] | 0 | 0 | 0 | 0 | 0 | 0 | 17 | 15 | 0 | 22 | 13 | 4 | 0 | 10 | 21 | 0 | 24 | 0 | 0 | 0 |
| CCC(=O)c1c(-c2ccccc2)c2cc(Cl)ccc2c(=O)n1Cc1cc(C(=O)NC2CC2)n(C)n1 | 0 | 21 | 0 | 20 | 0 | 10 | 3 | 0 | 6 | 99.7 | 100 | 99.8 | 0 | 58 | 19 | 1 | 0 | 0 | 0 | 9 |
| Nc1nc(N)c2nc(-c3ccccc3)[nH]c2n1 [SKF-12778] | 0 | 34 | 0 | 3 | 8 | 11 | 84 | 50 | 39 | 20 | 14 | 8 | 5 | 21 | 0 | 0 | 19 | 0 | 3 | 0 |
| CCCC(=O)Nc1n[nH]c2ncc(-c3cccc4ccccc34)cc12 [SB-642057] | 18 | 77 | 0 | 41 | 15 | 9 | 0 | 0 | 0 | 20 | 21 | 0 | 0 | 12 | 0 | 25 | 20 | 9 | 0 | 0 |
| COc1ccc(-c2cc3c(C)nc(N)nc3n([C@H]3CC[C@H](O)CC3)c2=O)cn1 | 0 | 0 | 0 | 0 | 0 | 0 | 0 | 0 | 0 | 0 | 0 | 0 | 0 | 0 | 0 | 7 | 0 | 0 | 0 | 0 |
| CCc1nc(-c2cccc(C)c2)c(-c2ccncc2)s1 | 0 | 0 | 0 | 0 | 4 | 0 | 41 | 1 | 0 | 57 | 76 | 90.3 | 0 | 42 | 4 | 0 | 24 | 0 | 0 | 35 |
| Cc1nc(N(C)[C@H]2CN(C(=O)CC#N)CC[C@H]2C)c2cc[nH]c2n1 | 0 | 0 | 0 | 0 | 5 | 11 | 0 | 69 | 97.6 | 1 | 0 | 0 | 0 | 0 | 7 | 13 | 0 | 0 | 16 | 0 |
| CCS(=O)(=O)c1ccc(OC)c(Nc2ncc(-c3ccc(F)cc3)o2)c1.Cl [GW591947] | 0 | 0 | 0 | 3 | 0 | 11 | 0 | 8 | 0 | 2 | 21 | 0 | 0 | 17 | 0 | 0 | 13 | 0 | 0 | 0 |
| O=C(NCCNc1ccnc(Nc2ccc(F)cc2)n1)Nc1ccc2c(c1)OCO2 [GSK1379882] | 7 | 16 | 7 | 0 | 9 | 12 | 3 | 100 | 0 | 22 | 10 | 3 | 0 | 34 | 0 | 17 | 0 | 0 | 0 | 25 |
| Nc1n[nH]c2ncc(-c3ccccc3)cc12 [SB-517081] | 18 | 49 | 3 | 22 | 19 | 4 | 34 | 55 | 0 | 38 | 14 | 5 | 13 | 83 | 0 | 0 | 7 | 0 | 9 | 0 |
| COc1cc2nccc(Nc3ccc(OCc4ccc(NC(C)=O)cc4)cc3)c2cc1OC.Cl [GW440135] | 0 | 28 | 1 | 0 | 5 | 20 | 0 | 0 | 0 | 15 | 0 | 0 | 12 | 100 | 0 | 0 | 22 | 0 | 0 | 0 |
| Nc1ncnc2c1ncn2-c1cccc2ccccc12 [SKF-97184] | 0 | 27 | 0 | 0 | 0 | 1 | 33 | 54 | 19 | 15 | 0 | 0 | 20 | 8 | 18 | 0 | 0 | 0 | 0 | 92.8 |
| COC(=O)c1c(-c2ccccc2)c2cc(C)ccc2c(=O)n1Cc1ccccc1 | 1 | 21 | 0 | 20 | 1 | 0 | 0 | 0 | 0 | 44 | 32 | 48 | 0 | 75 | 0 | 0 | 0 | 5 | 0 | 0 |
| OCCCNc1nccc(-c2c(-c3cccc(C(F)(F)F)c3)nn3cc(C(F)(F)F)ccc23)n1 [GW630813] | 0 | 29 | 0 | 2 | 0 | 14 | 0 | 0 | 0 | 0 | 13 | 15 | 13 | 2 | 0 | 0 | 0 | 0 | 12 | 16 |
